E-sel TNF inh: blocks E-selectin expression induced by TNF alpha. AID 1246. inhibition, % at 2 µM. HUVEC TNFa-induced E-selectin immunofluorescence, high content. hit rate 0.71% among 120,000;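 active = inhibition above the batch mean plus 3 SD, and confirmed as a hit on visual image review, cut at about 43% in these data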
cytoskel mod: cytoskeleton assembly modification; HUVEC TNFa F-actin phalloidin imaging, high content; inhibition, % at 2 µM; hit rate 0.18% among 91,000;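 active = inhibition above the batch mean plus 3 SD and confirmed as a hit by visual image inspection, cut at about 30% in these data, passing the limit was not always enough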
CYP2C19 inh: human CYP2C19 inhibition. P33261. CYP2C19 Supersomes, luciferin-H EGE luminescence, 30 min. inhibition, % at 5 µM. hit rate 21% among 96,000. AID 778;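 active = CYP2C19 inhibition above a set limit at 5 µM in the primary screen, cut at about 50% in these data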
Target sequence (P33261 whole entry, looked up): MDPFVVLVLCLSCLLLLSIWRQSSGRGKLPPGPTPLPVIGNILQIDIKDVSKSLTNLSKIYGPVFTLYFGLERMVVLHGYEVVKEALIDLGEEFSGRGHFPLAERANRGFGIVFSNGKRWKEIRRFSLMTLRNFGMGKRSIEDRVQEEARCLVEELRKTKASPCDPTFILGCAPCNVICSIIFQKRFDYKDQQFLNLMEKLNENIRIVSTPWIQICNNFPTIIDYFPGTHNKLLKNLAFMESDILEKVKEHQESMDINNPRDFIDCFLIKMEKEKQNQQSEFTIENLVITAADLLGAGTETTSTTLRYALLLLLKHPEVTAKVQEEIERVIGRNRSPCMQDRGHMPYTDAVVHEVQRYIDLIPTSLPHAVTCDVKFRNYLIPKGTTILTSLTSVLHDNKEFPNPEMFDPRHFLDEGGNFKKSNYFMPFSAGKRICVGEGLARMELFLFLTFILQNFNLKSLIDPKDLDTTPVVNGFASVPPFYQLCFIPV
CYP2C9 inhib: inhibitors of human CYP2C9; CYP2C9 Supersomes, luciferin-H conversion, luminescence; inhibition, % at 5 µM; hit rate 20% among 96,000; AID 777;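 active = blocking of liver enzyme CYP2C9 beyond about 50% at 5 µM, limit read from the data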
CYP2C9 act: CYP2C9 (human) activation; hit rate 1.4% among 96,000; AID 1024; activation factor at 5 µM; recombinant CYP2C9, luciferin-H conversion, luminescence; hits give high values; factor 1 = untreated enzyme, 0 = blocked; P11712;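 active = activation factor of 2 or more for CYP2C9 at a 5 µM dose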
CYP2C19 act: increases human CYP2C19 enzyme activity; P33261; recombinant CYP2C19, luciferin-H EGE luminescence; hits give high values; 0 = fully inhibited enzyme, 1 = untreated enzyme; activation factor at 5 µM; AID 1025; 96,000 tested, under 10 active;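 active = activation factor of at least 2 at 5 µM in the primary screen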
Hits are given with their value; n = inactive; x = not tested or not shown. This is a sample that favours compounds with a hit; in the whole collection about 22% have one here.

SMILES | E-sel TNF inh | cytoskel mod | CYP2C19 inh | CYP2C9 inhib | CYP2C9 act | CYP2C19 act
COc1ccc(S(=O)(=O)Nc2ccccc2)cc1OC | n | n | 90 | n | n | n
COc1ccc(Cc2nc(N)nc(N)n2)cc1 | n | n | x | x | x | x
Cc1cccc(C(=O)Nc2ccccc2C(=O)OCC(=O)Nc2ccc(C#N)cc2)c1 | n | x | x | x | x | x
CCCCn1c(SCn2nnc3ccccc3c2=O)nc2cc(S(N)(=O)=O)ccc21 | n | n | n | n | n | n
CC(Nc1nc2ncn(Cc3ccccc3)c2c(=O)[nH]1)C(=O)O (stereo not drawn) | n | n | n | n | n | n
CNS(=O)(=O)c1cccc(C(=O)OCc2cc(Cl)cc3c2OCOC3)c1 | x | n | 78 | n | n | n
CCCCSc1c(C)c2cc3c(cc2[nH]c1=O)OCO3 | n | n | 86 | n | n | n
Cc1cc(C)n(-c2cc(-n3nc(C)cc3C)ncn2)n1 | n | x | n | n | n | n
COc1ccccc1N1CCN(S(=O)(=O)c2c(C)ccc3nsnc23)CC1 | n | n | 73 | n | n | n
Cc1ccc(-n2nnc3c(=O)n(CC(=O)N4CCOCC4)cnc32)cc1 | x | n | n | n | n | n
O=C(CC1CCCC1)Nc1ccc2c(c1)CCC2 | n | n | 66 | n | n | n
COc1ccc(C)cc1S(=O)(=O)Nc1cc(Cl)ccc1Cl | n | n | x | x | x | x
CCc1ccc(N2C(=O)CN(CC(=O)OC)C2=S)cc1 | n | x | x | x | x | x
Cc1ccnc(NC(=O)Nc2ccc(F)cc2)c1 | n | n | n | n | n | n
O=C(N/N=C/c1ccncc1)c1ccccc1 | n | n | n | n | n | n
Cc1ccc(NC(=O)OCC(F)(F)C(F)F)cc1NC(=O)OCC(F)(F)C(F)F | x | n | n | n | n | n
Cc1ccc(SCC(=O)N(Cc2nc(-c3ccccc3)no2)C(C)C)cc1 | n | n | 77 | 79 | n | n
Cc1c(C(=O)Nc2ccccc2-c2ccccc2)cccc1[N+](=O)[O-] | n | n | 80 | n | n | n
C=CCN1C(=O)NC2(CCCCC2)C1=O | x | x | n | n | n | n
CC(=O)Oc1ccc(/C=N/NC(=O)C2CCCN2S(=O)(=O)c2ccc(Cl)cc2)cc1 (stereo not drawn) | n | n | n | n | n | n
O=C(NCc1ccccc1)c1ccco1 | n | n | x | x | x | x
Cn1c(C(C#N)C(=O)c2ccco2)nc2ccccc21 (stereo not drawn) | x | x | n | 51 | n | n
COC(=O)c1ccc(C(=O)OC)c(N)c1 | n | n | n | n | n | n
O=C(Oc1cccc2cccnc12)c1cccs1 | x | n | n | n | n | n
CCN(CC)c1ccc(NC(=O)Nc2ccc(C(C)=O)cc2)cc1 | x | n | n | n | n | n
SMILES | E-sel TNF inh | cytoskel mod | CYP2C19 inh | CYP2C9 inhib | CYP2C9 act | CYP2C19 act
COC(=O)c1oc2ccc(Br)cc2c1NC(=O)CCN1CCOCC1 | n | x | n | 55 | n | n
Cc1nnc(SCC(=O)Nc2cccc(C(F)(F)F)c2)[nH]c1=O | n | n | n | n | n | n
O=C(CCS(=O)(=O)c1cccs1)N1CCN(c2ccc(F)cc2)CC1 | x | n | 72 | n | n | n
O=C(Nn1cnnc1)c1cc2c(s1)CCCCC2 | n | n | 72 | n | n | n
NC(=O)c1c(NC(=O)CSc2nnc(-c3ccccc3)n2CC2CCCO2)sc2c1CCC2 (stereo not drawn) | n | n | 80 | 91 | n | n
NC(=O)c1cccc(S(=O)(=O)N2CCCCC2)c1 | n | n | n | n | n | n
CCN(CC)S(=O)(=O)c1ccc(-c2nnc(SCc3nnc(-c4ccc(C)cc4)o3)o2)cc1 | n | n | n | n | n | n
O=C(O)C1CSC(c2ccco2)N1 (stereo not drawn) | n | x | x | x | x | x
O=C(CSc1ncn[nH]1)Nc1ccc(S(=O)(=O)N2CCCC2)cc1 | n | n | n | 61 | n | n
O=S(=O)(c1ccc(Nc2ccc3c(c2)OCO3)nc1)N1CCOCC1 | n | n | n | 78.1 | n | n
COc1ccc(Nc2nnc(SCC(=O)N3CCCC3)s2)cc1 | n | n | n | n | n | n
CC(C)(C)C1CCC2(CC1)Nc1cccc3cccc(c13)N2 | n | n | 96 | 80 | n | n
